Structures are written as SMILES. A number with no mark means an inactive call. Records with an inconclusive call do not appear. Calls of active or inactive are those of the source. Unless noted, calls follow the shape of the dose curve; as a rule, active = well fitted curve in either direction with a large enough effect (not every such curve was filed as active); inconclusive = small, poorly fitted or top-dose-only effect, or another doubt; inactive = flat fitted curve, though single readings scatter.

In PubChem BioAssay (NCATS) one finds Potency, activity change, negative = inhibition and activity, negative = inhibition data, which are given here for six molecules.

Assay [1] deals with Lysosomal acid glucosylceramidase (Homo sapiens) (UniProt P04062). As to the kind of experiment: Glucocerebrosidase-p2 (AID 348; in the data active = potency below about 10 µM; also: potency is read from the fitted curve at half-maximal effect). To be noted: purified GBA, blue fluorogenic substrate, 40 min. Summed up:
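Compounds titrated from 0.6 nM upwards against 0.2 nM enzyme in pH 5.9 citric acid/KH2PO4, taurocholate, tween-20; blue fluorogenic substrate 80 uM, 40 min room temperature, stopped and read Ex 365/Em 440 for AC50.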

Assay [2] can be described thus: AP1 Signaling Pathway (AID 357).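 Also: ME-180 reporter cells stimulated with EGF at its EC50 level; % is scaled to controls: 0 for no effect and ±100 for the full control effect.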 To be noted: ME-180 AP-1-bla reporter, EGF-induced, beta-lactamase ratio, 5 h; at 7.69 µM (top of the series) unless noted. Summed up: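 In this screen, ME-180 cells in Opti-MEM with 0.5% dialyzed FBS received EC50 EGF and compound titrations for 5 h. AP-1 reporter beta-lactamase was detected via CCF4 ratio, giving AC50 for positive and negative modulators.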

In assay [3] the target is Cytochrome P450 1A2 (Homo sapiens) (UniProt P05177). Put plainly: p450-cyp1a2 (AID 410; calls by dose curve; also: potency is read from the fitted curve at half-maximal effect;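 as to activity change, negative = inhibition: -100% = full effect of reference inhibitor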). Conditions: recombinant CYP1A2, luciferin-ME demethylation, luminescence; series mostly up to 11.4 µM. The method in brief:
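Luminescent readout of luciferin formed from Luciferin-ME by human CYP1A2; data normalized against complete inhibition by 57 uM furafylline. Enzyme 20nM, substrate 100uM at Km, 100mM KPO4 buffer, 60 min reaction at room temperature.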

Assay [4] is described as follows: NFAT Signaling Pathway (AID 444).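 Also: carbachol stimulus at about its EC50 of 1 µM final; % is scaled to controls: 0 for no effect and ±100 for the full control effect.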 Conditions: Jurkat NFAT-bla M1, carbachol, beta-lactamase ratio, 5 h; at 7.69 µM (top of the series) unless noted. The method in brief:
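Jurkat cells with NFAT-driven β-lactamase reporter and co-expressed M1 receptor, stimulated with carbachol (final 1 uM, ~EC50), compound titration, 5 h at 37 °C. CCF4 loaded 1 h at RT; 460/530 nm ratio gave %activity and AC50.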

Assay [5] can be described thus: Stat Signaling Pathway (AID 446).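 Also: ME-180 cervical cancer cells given 40 pM IL-6 alongside compound; SIE-controlled beta-lactamase reporter measured as 460/530 nm FRET emission ratio; % is scaled to controls: 0 for no effect and ±100 for the full control effect.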 To be noted: ME-180 (cervical carcinoma) SIE beta-lactamase reporter, IL-6 stimulated, 5 h; at 7.69 µM (top of the series) unless noted. Summed up:
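ME-180 SIE-bla cells; overnight plating; cpd + IL-6 40 pM, 5 h, 37 C; LiveBLAzer 2.5 h RT; 460/530 nm emission ratio. Normalized to 300 pM IL-6 and 125 nM JAK inhibitor controls.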

In assay [6] the target is Glucocorticoid receptor (Homo sapiens) (UniProt P04150). As to the kind of experiment: GR-GFP Redistribution (AID 450;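 active = compounds whose dose series gives a full or clear partial fitted curve of increased nuclear translocation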; also: potency is read from the fitted curve at half-maximal effect). To be noted: U2OS GR-GFP nuclear translocation, laser cytometry, 2 h.
Assay [7] has the same target. As to the kind of experiment: GR-EFC Redistribution (AID 451; calls by dose curve; also: potency is read from the fitted curve at half-maximal effect). Conditions: CHO-K1 GR-EFC translocation, beta-gal luminescence, 2 h. The method in brief:
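CHO-K1 cells expressing nuclear EA and GR-ED fragments of b-gal; compounds titrated up to 46 uM final, 2 h at 37 C. GR nuclear translocation read as complemented b-gal luminescence after 1 h RT detection.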

The target in assay [8] is Mitogen-activated protein kinase 10 (Mus musculus) (UniProt Q61831). Put plainly: JNK3 AlphaScreen Assay (AID 530).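 Also: kinase came from lysate of stimulated human HepG2 cells; signal reports phosphorylation of biotinylated GST-cJun 1-79 at Ser73 with 10 µM ATP; % is scaled to controls: 0 for no effect and ±100 for the full control effect.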 Conditions: JNK3 lysate, c-Jun phosphorylation; series mostly up to 11.4 µM. Summed up: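 Pre-activated (IL-1β/TNFα) JNK3 in HepG2 lysates phosphorylates biotin-GST-cJun(1-79), 10 uM ATP; anti-phospho-cJun(Ser73) AlphaScreen read at room temperature, pH 7.6 Tris buffer. Compounds pre-incubated 15 min as titrations.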
(In general: In Alpha technology, singlet oxygen from a donor bead excites a nearby acceptor bead.)

In assay [9] the target is 3',5'-cyclic-AMP phosphodiesterase 4B (Homo sapiens) (UniProt Q07343). Put plainly: qHTS Assay for Inhibitors of PDE-IV (AID 607; active = well fitted activation curve with a large enough effect in the main read-out, with a control signal flat, not every such curve was filed as active; also: % of control where 0% means no effect). Conditions: HEK293 ACTOne CNG channel cells, membrane potential fluorescence; series mostly up to 22.9 µM. Summed up: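 ACTOne HEK293 cells carry a modified cAMP-gated CNG channel and express endogenous PDE4; plated 1000 cells/well, compounds up to 22.9 uM final. Membrane-potential dye fluorescence (ex 535/em 590) was read; parental cells received 10 uM forskolin + 100 uM RO 20-1724.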
On the technique in general: Quantitative high-throughput screening tests each substance at several concentrations.

Assay [10] concerns the target Cytochrome P450 3A4 (Homo sapiens) (UniProt P08684). As to the kind of experiment: qHTS Assay for Inhibitors and Substrates of Cytochrome P450 3A4 (AID 884; active = well fitted curve in the direction sought with a large enough effect; an effect the other way counts as inactive or inconclusive; also: nearly all actives have a fitted effect of over 50% in size; also: potency is read from the fitted curve at half-maximal effect). Conditions: recombinant CYP3A4, Luciferin-PPXE luminescence; series mostly up to 57.1 µM. Summed up: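 20 nM human CYP3A4 with 25 uM Luciferin-PPXE (at KM) in 200 mM KPO4, preincubated 10 min with compound; NADPH regeneration started a 60 min RT reaction. Luciferin detected by luminescence, normalized to 57 uM ketoconazole as full inhibition.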

Assay [11] has the same target. Put plainly: qHTS Assay for Activators of Cytochrome P450 3A4 (AID 885; active = well fitted curve in the direction sought with a large enough effect; an effect the other way counts as inactive or inconclusive; also: nearly all actives have a fitted effect of over 65% in size). To be noted: recombinant CYP3A4, Luciferin-PPXE luminescence, 60 min; series mostly up to 11.4 µM. The method in brief:
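20nM CYP3A4 + 25uM Luciferin-PPXE (=KM), 200mM KPO4; cpd 10 min RT; NADPH regen, 60 min RT; stop w/ detection buffer, 20 min; luminescence. Normalized to 57 uM ketoconazole.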

Assay [12] concerns the target Cytochrome P450 2C19 (Homo sapiens) (UniProt P33261). As to the kind of experiment: qHTS Assay for Inhibitors and Substrates of Cytochrome P450 2C19 (AID 899; active = well fitted curve in the direction sought with a large enough effect; an effect the other way counts as inactive or inconclusive; also: nearly all actives have a fitted effect of over 60% in size; also: potency is read from the fitted curve at half-maximal effect). Conditions: recombinant CYP2C19, luciferin-H EGE luminescence; series mostly up to 11.4 µM. The method in brief:
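Luminescent read-out of luciferin formed from Luciferin-H EGE (10uM, equal to KM). Enzyme 5nM in 50mM KPO4; compound added, 10 min at 37C, then NADPH regenerating system for 60 min at 37C. Full inhibition defined by 57uM ketoconazole.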

Glucocorticoid receptor (Homo sapiens), sequence (P04150 whole entry, looked up): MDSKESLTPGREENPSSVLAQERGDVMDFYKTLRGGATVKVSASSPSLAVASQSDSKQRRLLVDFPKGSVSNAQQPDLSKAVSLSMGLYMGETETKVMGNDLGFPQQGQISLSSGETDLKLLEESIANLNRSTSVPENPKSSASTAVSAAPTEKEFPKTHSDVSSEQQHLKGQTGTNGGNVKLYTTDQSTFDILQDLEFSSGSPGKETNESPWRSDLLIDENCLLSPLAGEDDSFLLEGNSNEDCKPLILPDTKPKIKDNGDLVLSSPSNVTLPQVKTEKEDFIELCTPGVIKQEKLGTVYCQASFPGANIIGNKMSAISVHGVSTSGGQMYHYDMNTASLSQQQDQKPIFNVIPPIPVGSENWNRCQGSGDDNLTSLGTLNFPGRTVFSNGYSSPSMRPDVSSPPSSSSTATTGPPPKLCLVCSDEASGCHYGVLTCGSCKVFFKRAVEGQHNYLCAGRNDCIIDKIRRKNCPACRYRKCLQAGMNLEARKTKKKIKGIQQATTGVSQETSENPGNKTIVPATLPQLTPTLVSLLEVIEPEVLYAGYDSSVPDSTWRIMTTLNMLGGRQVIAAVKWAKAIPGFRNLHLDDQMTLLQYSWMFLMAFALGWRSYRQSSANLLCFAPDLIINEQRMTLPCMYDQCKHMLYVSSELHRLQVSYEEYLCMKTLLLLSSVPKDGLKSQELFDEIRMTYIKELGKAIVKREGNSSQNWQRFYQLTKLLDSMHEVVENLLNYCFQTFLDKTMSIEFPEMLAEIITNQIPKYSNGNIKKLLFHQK
3',5'-cyclic-AMP phosphodiesterase 4B (Homo sapiens), sequence (Q07343 whole entry, looked up): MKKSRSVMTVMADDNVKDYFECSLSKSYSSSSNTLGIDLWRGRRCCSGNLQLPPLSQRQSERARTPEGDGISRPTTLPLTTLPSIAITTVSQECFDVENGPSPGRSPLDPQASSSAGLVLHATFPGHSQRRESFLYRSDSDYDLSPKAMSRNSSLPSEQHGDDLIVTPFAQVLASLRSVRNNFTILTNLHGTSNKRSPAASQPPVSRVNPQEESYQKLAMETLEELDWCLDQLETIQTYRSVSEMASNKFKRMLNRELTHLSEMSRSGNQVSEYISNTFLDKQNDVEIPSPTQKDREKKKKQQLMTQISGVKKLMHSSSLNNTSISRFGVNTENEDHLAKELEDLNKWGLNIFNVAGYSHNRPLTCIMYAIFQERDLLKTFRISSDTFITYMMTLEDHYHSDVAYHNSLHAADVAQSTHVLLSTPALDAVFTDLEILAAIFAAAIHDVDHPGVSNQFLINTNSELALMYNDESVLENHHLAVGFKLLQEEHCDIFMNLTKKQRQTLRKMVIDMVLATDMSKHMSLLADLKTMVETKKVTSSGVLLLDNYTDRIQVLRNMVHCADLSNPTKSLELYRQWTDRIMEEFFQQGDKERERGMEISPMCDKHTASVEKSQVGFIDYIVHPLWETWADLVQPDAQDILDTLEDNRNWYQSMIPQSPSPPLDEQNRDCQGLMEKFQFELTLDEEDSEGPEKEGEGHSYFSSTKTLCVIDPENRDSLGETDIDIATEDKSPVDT
Cytochrome P450 3A4 (Homo sapiens), sequence (P08684 whole entry, looked up): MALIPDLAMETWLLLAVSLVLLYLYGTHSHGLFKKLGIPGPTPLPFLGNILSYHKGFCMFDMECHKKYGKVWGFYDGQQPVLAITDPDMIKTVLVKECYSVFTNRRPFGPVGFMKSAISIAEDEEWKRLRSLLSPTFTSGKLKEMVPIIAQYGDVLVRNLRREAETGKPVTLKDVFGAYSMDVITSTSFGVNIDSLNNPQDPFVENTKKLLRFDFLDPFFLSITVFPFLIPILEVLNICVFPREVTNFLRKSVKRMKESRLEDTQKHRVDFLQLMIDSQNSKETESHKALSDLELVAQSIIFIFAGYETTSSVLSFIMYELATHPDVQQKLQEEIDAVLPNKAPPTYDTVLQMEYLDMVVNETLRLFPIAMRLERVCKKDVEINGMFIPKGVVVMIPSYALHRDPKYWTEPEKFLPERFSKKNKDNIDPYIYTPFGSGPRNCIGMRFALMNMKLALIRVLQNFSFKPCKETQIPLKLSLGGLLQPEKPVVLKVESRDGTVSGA
Cytochrome P450 1A2 (Homo sapiens), sequence (P05177 whole entry, looked up): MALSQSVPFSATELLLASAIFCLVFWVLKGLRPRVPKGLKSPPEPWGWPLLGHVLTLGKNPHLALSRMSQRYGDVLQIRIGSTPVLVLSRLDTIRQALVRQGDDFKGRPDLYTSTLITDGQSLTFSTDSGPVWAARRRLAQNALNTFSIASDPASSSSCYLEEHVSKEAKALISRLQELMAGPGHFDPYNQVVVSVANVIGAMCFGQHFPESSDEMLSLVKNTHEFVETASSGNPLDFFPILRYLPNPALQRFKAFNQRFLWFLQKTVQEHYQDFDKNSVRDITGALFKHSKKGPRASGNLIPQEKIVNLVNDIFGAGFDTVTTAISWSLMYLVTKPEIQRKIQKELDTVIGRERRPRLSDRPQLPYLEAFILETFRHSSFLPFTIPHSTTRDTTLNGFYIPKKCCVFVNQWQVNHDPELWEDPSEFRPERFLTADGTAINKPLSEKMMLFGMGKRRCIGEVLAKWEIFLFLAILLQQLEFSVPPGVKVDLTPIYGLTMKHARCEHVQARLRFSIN
Lysosomal acid glucosylceramidase (Homo sapiens), sequence (P04062 whole entry, looked up): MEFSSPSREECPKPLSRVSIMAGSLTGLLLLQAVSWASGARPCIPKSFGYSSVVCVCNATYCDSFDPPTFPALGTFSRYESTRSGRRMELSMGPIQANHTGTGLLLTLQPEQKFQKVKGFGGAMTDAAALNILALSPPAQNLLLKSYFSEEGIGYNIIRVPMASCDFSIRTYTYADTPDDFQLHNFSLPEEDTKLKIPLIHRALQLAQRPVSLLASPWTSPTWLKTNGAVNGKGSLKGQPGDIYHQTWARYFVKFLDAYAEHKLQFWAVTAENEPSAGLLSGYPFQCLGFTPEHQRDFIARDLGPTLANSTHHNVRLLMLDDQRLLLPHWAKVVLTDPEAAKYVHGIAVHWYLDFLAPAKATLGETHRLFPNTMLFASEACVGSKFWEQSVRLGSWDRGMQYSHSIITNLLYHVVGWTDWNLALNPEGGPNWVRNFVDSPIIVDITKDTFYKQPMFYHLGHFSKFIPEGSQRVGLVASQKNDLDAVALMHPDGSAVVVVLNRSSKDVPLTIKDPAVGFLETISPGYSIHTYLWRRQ
Cytochrome P450 2C19 (Homo sapiens), sequence (P33261 whole entry, looked up): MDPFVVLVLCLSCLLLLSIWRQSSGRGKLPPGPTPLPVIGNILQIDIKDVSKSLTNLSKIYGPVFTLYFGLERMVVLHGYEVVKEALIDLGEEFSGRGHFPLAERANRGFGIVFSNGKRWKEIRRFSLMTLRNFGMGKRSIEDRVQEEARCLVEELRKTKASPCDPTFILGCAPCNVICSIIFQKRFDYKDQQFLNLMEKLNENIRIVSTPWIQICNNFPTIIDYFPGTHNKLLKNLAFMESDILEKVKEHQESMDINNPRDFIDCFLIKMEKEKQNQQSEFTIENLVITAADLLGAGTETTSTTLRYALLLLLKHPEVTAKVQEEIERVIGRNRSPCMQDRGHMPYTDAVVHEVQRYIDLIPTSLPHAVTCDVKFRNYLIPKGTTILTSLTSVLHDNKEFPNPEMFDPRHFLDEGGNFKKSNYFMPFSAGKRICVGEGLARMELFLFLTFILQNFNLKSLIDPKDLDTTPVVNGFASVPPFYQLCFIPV

For the molecule `CC(C)(C)C(=O)[C@H]([C@@H](c1ccccc1)N1CCOCC1)N1CCOCC1`, the Potency was over 11.4 µM in [1], over 46 µM in assay [6], over 9.22 µM in assay [7] and 2.51 µM (active) in assay [10]. In addition, the activity change, negative = inhibition in assay [2] was 0.675%; in assay [4], 16.7%. The Potency entry in assay [3], in assay [8], in assay [9] and in assay [11] was “inactive” throughout. The activity, negative = inhibition in assay [5] was 2.4%.

On to `Nc1nc(SC/C=C\c2ccccc2)c2[nH]cnc2n1`, for which the Potency in assay [1] is over 11.4 µM; in [3], 5.01 µM (active); in assay [6] it was over 46 µM; in assay [7], over 9.22 µM; in assay [10], 2.51 µM (active); in assay [12] it was 1.58 µM (active). Besides, the activity change, negative = inhibition in assay [2] was 6.66%; in assay [4], 24.8%. For the same molecule, in assay [5], the activity, negative = inhibition was 1.2%. Also, the Potency entry in assay [8], in [9] and in [11] was “inactive” throughout.

As for `CC(C)N1CCN(c2ccncc2S(=O)(=O)N2CCCCC2)CC1`, the Potency in assay [1] is over 11.4 µM; in assay [6], over 46 µM; in [7], over 9.22 µM; in assay [10] it was 3.16 µM (active). Moreover, the activity change, negative = inhibition in assay [2] is 0.726%; in [3], -17% [at 2.29 µM]; in assay [4], -81.6% (active). Moreover, the activity, negative = inhibition in [5] was -6.7%. Further, the Potency result in assay [8], in assay [9] and in assay [11] was “inactive” throughout.

Take `Cn1c(=O)c2[nH]c(CCCCc3nc4c([nH]3)c(=O)n(C)c(=S)n4C)nc2n(C)c1=S`: the Potency was over 11.4 µM in [1], over 46 µM in assay [6], over 9.22 µM in assay [7] and 1.26 µM (active) in assay [10]. The activity change, negative = inhibition in assay [2] is 1.54%; in [3], -13.8% [at 2.29 µM]; in [4] it was -2.84%. In assay [5], the activity, negative = inhibition was -5.06%. The Potency entry in assay [8], in assay [9], in [11] and in [12] was “inactive” in each case.

In the case of `O=C(O)/C(=C\c1ccccc1)Cc1ccccc1`, the Potency is over 11.4 µM in assay [1], over 46 µM in assay [6] and over 9.22 µM in assay [7]. Moreover, the activity change, negative = inhibition is -5.32% in assay [2], 3.67% in assay [4] and 30.2% [at 11.4 µM] in assay [10]. Further, the Potency entry in assay [3], in assay [8] and in [9] was “inactive” each time. Also, the activity, negative = inhibition in assay [5] was 5.03%.

Regarding `c1ccc2c(c1)-c1nc3ccccc3cc1[C@H]2N1CCOCC1`, the Potency is over 11.4 µM in assay [1]; 1.26 µM (active) in [3]; over 46 µM in assay [6]; over 9.22 µM in assay [7]; 2.51 µM (active) in [10]. Besides, the activity change, negative = inhibition in [2] was -6.79%; in assay [4], -6.28%. Further, in [5], the activity, negative = inhibition was 7.66%. Also, the Potency entry in assay [8], in assay [9] and in assay [11] was “inactive” each time.
